Wnt act: Wnt/beta-catenin pathway activation; activation, % at 9.35 µM; 1.2% of 300,000 active; Wnt/beta-catenin reporter cell assay, activator, plate reader; in the data active = activation above about 30%, passing the limit was not always enough; inconclusive = no clear call, values can overlap the other calls
HIV Env fusion: blocks HIV Env-driven cell-cell fusion | inhibition, % at 12.3 µM | 1.1% of 360,000 active | HeLa-JRFL Env/CEM21 cell fusion, luciferase;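 active = mean replicate inhibition score of at least 50 and every replicate individually at or above 50; inconclusive = only one of the two criteria met; inactive = mean below 50 and not all replicates reaching 50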
miR122 inh: inhibitors of miR-122 in Huh7 cells; Huh7 miR-122 Renilla luciferase sensor, 48 h; neutral wells = 0, positive control = 100; activation (reporter increase), % at 12.5 µM; 0.3% of 340,000 active;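 active = mean replicate activation score at least 90 and every replicate individually at or above 90; inconclusive = only one of the two criteria met; inactive = neither criterion met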;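 also: higher luciferase means less miR-122 activity so hits act as miR-122 inhibitors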
esBAF inh: inhibitors of esBAF chromatin remodeling in mouse ES cells; Bmi1-luciferase knock-in reporter, 24 h; 100% = twice the neutral-well signal; 2% of 350,000 active; AID 602393; reporter increase, % at 12.5 µM; in the data active = activation above about 40%; inconclusive = no clear call, values can overlap the other calls;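 also: a rise in the Bmi1 reporter signal indicates esBAF inhibition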
MITF act: activators of MITF-driven TRPM1 promoter activity in SK-MEL-5 cells; SK-MEL-5 TRPM1-promoter luciferase, 24 h; % of positive control, neutral wells = 0; activation, % at 12.5 µM; 0.75% of 300,000 active; AID 588334;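 active = mean activation of at least 80% with every replicate also reaching 80%; inconclusive = mean reaches 80% but some replicate falls short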
Each line names hits and unclear results; the compound was inactive in the other large screens; ! = repeats disagree; [ ] = dose if it differs, or a comment. Most compounds without a hit are left out; they make up all but 3.4% or so of the library.

Cc1cc(C)c2c(N)c(C(=O)N/N=C/c3cccnc3)sc2n1	none (no result: esBAF inh, MITF act)
NS(=O)(=O)c1ccc(NC(=O)C2Cc3ccccc3CN2C(=O)c2ccco2)cc1 (centres undefined)	none (no result: MITF act)
Cc1ccc(Nc2ncc3c(n2)CC(C)(C)CC3=O)cc1	MITF act 91.5 (no result: miR122 inh, esBAF inh)
CO[C@@H]1CN(C)C(=O)c2cc(NC(=O)c3ccc4c(c3)OCO4)ccc2OC[C@@H](C)NC[C@@H]1C	none (no result: Wnt act, miR122 inh, MITF act)
CCCC(=O)Nc1ccc2c(c1)C(=O)N(C)[C@H]1CC[C@@H](CC(=O)NCCc3ccccc3)O[C@H]1CO2	none (no result: Wnt act, HIV Env fusion, MITF act)
Cc1cccn2cc(-c3ccc(F)cc3)nc12	Wnt act 55
COc1cccc(/C=C/c2ccc3cccc(O)c3n2)c1OC	Wnt act 54, esBAF inh 69
COc1ccc(S(=O)(=O)N2C[C@@H](O)COC[C@@H]3O[C@@H](CC(=O)NCCN4CCCCC4)CC[C@H]32)cc1	none (no result: Wnt act, HIV Env fusion, MITF act)
C[C@@H]1CN([C@@H](C)CO)C(=O)Cc2cc(NC(=O)Cc3cn(C)c4ccccc34)ccc2O[C@@H]1CN(C)S(=O)(=O)c1cccs1	none (no result: Wnt act, MITF act)
C[C@H](CO)N1C[C@H](C)[C@@H](CN(C)Cc2ccc(C(F)(F)F)cc2)Oc2ccc(NC(=O)Nc3ccc(C(F)(F)F)cc3)cc2CC1=O	HIV Env fusion 58.4[16.7 µM] (no result: Wnt act, MITF act)
Cc1ccc(-c2csc(N)n2)cc1	esBAF inh 43 (no result: miR122 inh)
CO[C@H](CN(C)S(=O)(=O)c1cccc(Cl)c1)[C@@H](C)CN([C@H](C)CO)S(=O)(=O)c1cccc(Cl)c1	none (no result: Wnt act, HIV Env fusion, miR122 inh, MITF act)
COCC(=O)Nc1ccc2c(c1)[C@H]1C[C@@H](CC(=O)NCc3ccccc3)O[C@@H](CO)[C@H]1O2	none (no result: Wnt act, MITF act)
O=C(c1cccnc1)N1CC2(C1)[C@@H](c1ccccc1)[C@@H](CO)N2Cc1cccnc1	none (no result: Wnt act, miR122 inh, esBAF inh, MITF act)
C[C@H](CO)N1C[C@H](C)[C@H](CN(C)Cc2ccc3c(c2)OCO3)Oc2cc(-c3cccc(C(=O)N(C)C)c3)ccc2S1(=O)=O	none (no result: Wnt act, MITF act)
COc1ccc(NC(=O)N(C)C[C@@H]2Oc3ccc(NC(=O)Cn4cnnn4)cc3C(=O)N([C@H](C)CO)C[C@H]2C)cc1	none (no result: Wnt act, HIV Env fusion, MITF act)
O=C(NCCc1ccccc1)C1=COCCO1	esBAF inh 48 (no result: miR122 inh)
Cc1ccc(-c2cc(C(=O)N3CCN(c4ccccc4O)CC3)c3ccccc3n2)cc1	esBAF inh 55
CCOC(=O)Nc1nnc(-c2ccccc2OC)s1	none (no result: Wnt act, HIV Env fusion)
O=C(Nc1ccc(F)c(Cl)c1)c1cc(C2CCCN(S(=O)(=O)c3cccs3)C2)on1 (centres undefined)	none (no result: MITF act)
Cc1ccc2c(c1)c1c3n2CCN(CCC(=O)O)C3CCC1 (centres undefined)	none (no result: miR122 inh, MITF act)
O=C(Nc1ccc(Cl)cc1)N1CCc2ccccc2C1	esBAF inh 47.8
COc1ccc(-n2cnc3cc(C(=O)NCC4CCCO4)ccc32)cc1 (centres undefined)	none
C=CCn1c(COc2ccc(Cl)cc2)nnc1SCc1ccc(C#N)cc1	HIV Env fusion 58.0 (no result: Wnt act, MITF act)
O=C(Nc1ccc2c(c1)OCO2)c1noc2c1CCCCC2	none (no result: Wnt act, esBAF inh)
CCCN1C[C@@H](C)[C@H](OC)CN(C)C(=O)c2cc(NC(=O)Nc3ccccc3F)ccc2OC[C@H]1C	none (no result: Wnt act, miR122 inh, MITF act)
COc1ccccc1CN1CC(C(=O)NCc2c(F)ccc(C)c2F)CCC1=O (centres undefined)	esBAF inh 51
CNC[C@H]1Oc2ccc(NC(=O)NC(C)C)cc2C(=O)N([C@@H](C)CO)C[C@H]1C	none (no result: Wnt act, MITF act)
CCCNC(=O)N1[C@H](CNC(C)=O)[C@@H](c2ccccc2)[C@@H]1CO	none (no result: Wnt act, HIV Env fusion, MITF act)
COc1ccc2nc(NC(=O)c3ccccc3[N+](=O)[O-])sc2c1	esBAF inh 50 (no result: miR122 inh)
C=CCn1c(Cc2ccc(OCC)cc2)nnc1SCC(N)=O	HIV Env fusion 77.3 (no result: Wnt act)
C[C@H]1CN([C@@H](C)CO)C(=O)c2cc(NC(=O)NC3CCCCC3)ccc2O[C@H]1CN(C)Cc1ccccc1	none (no result: Wnt act, MITF act)
O=C1CN(C(=O)OCc2ccccc2)c2ccccc2N1	esBAF inh 50
CCN1C(=O)/C(=C2/C=Cc3ccccc3N2C)OC1=S	MITF act 101.0 (no result: Wnt act)
COc1ccc(C[C@@H]2CCc3cnnn3COC[C@@H](Cc3ccccc3)NC2=O)cc1	none (no result: Wnt act, miR122 inh, esBAF inh, MITF act)
COc1ccc(C[C@H]2CCc3cnnn3COC[C@@H](C(C)C)NC2=O)cc1	none (no result: Wnt act, miR122 inh, esBAF inh, MITF act)
c1ccc2c(Cn3nnc4ccccc43)cccc2c1	none (no result: Wnt act, HIV Env fusion)
CCn1c(C)csc1=NC(=O)c1ccccc1	none
COc1ccccc1NS(=O)(=O)c1cc(C)ccc1C	miR122 inh 141
O=C(NC1CCCCCCC1)NC1CCCCC1	Wnt act 58, MITF act 91 (no result: esBAF inh)
CC(C)CN1CCN=C1Nc1ccccc1	none
Cc1ccccc1Nc1nc(N)nc(COC(=O)c2ccccc2)n1	MITF act 83 (no result: Wnt act, miR122 inh, esBAF inh)
O=C(Nc1ccccc1)c1cc(C2CCCCN2S(=O)(=O)c2ccccc2)on1 (centres undefined)	esBAF inh 52 (no result: MITF act)
COc1ccc(CCC(=O)NCCc2ccc(Cl)cc2)cc1	none
N/C(Cc1ccc([N+](=O)[O-])cc1)=N\OC(=O)c1ccccc1Br	none
COc1cccc(-c2ccc3c(c2)[C@H]2[C@H](CCN2C(=O)C2CCCC2)[C@H](CO)N3)c1	HIV Env fusion 56[16.7 µM] (no result: Wnt act, miR122 inh, esBAF inh, MITF act)
c1ccc(CCc2nc(-c3ccccc3)no2)cc1	esBAF inh 46
COc1ccc(NC(=O)CSc2nc(C)cs2)c([N+](=O)[O-])c1	Wnt act 46 (no result: HIV Env fusion, miR122 inh)
O=C(NC1CCCCCC1)C(=S)NC1CCCCC1	Wnt act 33 (no result: miR122 inh, esBAF inh)
Cc1cc(/C=C(\C#N)C(=O)NC2CC2)c(C)[nH]1	Wnt act inconclusive, MITF act 94 (no result: esBAF inh)
COCCNC(=O)c1ccccc1NC(=O)c1ccccc1N(C)S(=O)(=O)c1ccc(C)cc1	none (no result: HIV Env fusion)
O=C(Nc1nnc(SCc2ccccc2)s1)C1=COCCO1	esBAF inh 67 (no result: miR122 inh)
CCOC(=O)c1ccc(NC(=O)c2ccccc2[N+](=O)[O-])cc1	esBAF inh 73
COc1ccccc1-c1cc(C(=O)N2CCOCC2)no1	esBAF inh inconclusive, MITF act 105
O=C(NNC(=O)c1cccc2ccccc12)c1ccc(Cl)cc1Cl	esBAF inh 61 (no result: HIV Env fusion, miR122 inh)
COC(=O)c1cccc(-n2c(C)cc(/C=C3\SC(=O)NC3=O)c2C)c1	esBAF inh 45 (no result: MITF act)
COc1ccc(C(=O)Nc2cc(C)on2)c(OC)c1	MITF act 115
CCC(C)Oc1cccc(OCCCCN2C(=O)NC(C)(C)C2=O)c1 (centres undefined)	none (no result: Wnt act)
CC(=O)C(C)Oc1ccc2c3c(c(=O)oc2c1)CCCC3 (centres undefined)	none (no result: Wnt act, MITF act)
O=C(c1ccncc1)N1CC[C@H]2[C@H](CO)Nc3ccc(-c4ccccc4)cc3[C@H]21	none (no result: Wnt act, HIV Env fusion, MITF act)
C/C=C/c1ccc2c(c1)O[C@@H](CN(C)C(=O)c1ccc(F)cc1)[C@H](C)CN([C@H](C)CO)S2(=O)=O	none (no result: Wnt act, MITF act)
